Assay results from the supplement of paper PMC11732987, “Enantioselective OTUD7B fragment discovery through chemoproteomics screening and high-throughput optimisation” (Communications Chemistry, 2025).

Legend:
Assay in all cases: log2 ratio of Biotin-Ahx-Ub-VS probe labelling (fragment/DMSO); higher = less target engagement (more negative = stronger competition), active = hit call of the paper (q ≤ 0.05, log2 ratio ≤ -1)
Settings in all cases: compound concentration: 200 uM; treatment time: 3 h
USP34 = USP34 (UniProt Q70CQ2)
In short: (§1)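 Fragment (200 µM) or vehicle was incubated for 3 h with triplicate HEK293T lysate samples of 495 µg, which were then treated with Biotin-Ahx-Ub-VS at 0.5 µM final for 1 h. Labelled DUBs were enriched on NeutrAvidin, digested with LysC and trypsin, and analysed by diaPASEF LC-MS/MS. Values are average log2 fragment/vehicle ratios from an unpaired t-test on global-median-normalised Spectronaut label-free quantities, using proteins with ≥2 unique peptides.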

USP36 = biological target: T1, USP36 (UniProt Q9P275)
T1 sequence (whole entry): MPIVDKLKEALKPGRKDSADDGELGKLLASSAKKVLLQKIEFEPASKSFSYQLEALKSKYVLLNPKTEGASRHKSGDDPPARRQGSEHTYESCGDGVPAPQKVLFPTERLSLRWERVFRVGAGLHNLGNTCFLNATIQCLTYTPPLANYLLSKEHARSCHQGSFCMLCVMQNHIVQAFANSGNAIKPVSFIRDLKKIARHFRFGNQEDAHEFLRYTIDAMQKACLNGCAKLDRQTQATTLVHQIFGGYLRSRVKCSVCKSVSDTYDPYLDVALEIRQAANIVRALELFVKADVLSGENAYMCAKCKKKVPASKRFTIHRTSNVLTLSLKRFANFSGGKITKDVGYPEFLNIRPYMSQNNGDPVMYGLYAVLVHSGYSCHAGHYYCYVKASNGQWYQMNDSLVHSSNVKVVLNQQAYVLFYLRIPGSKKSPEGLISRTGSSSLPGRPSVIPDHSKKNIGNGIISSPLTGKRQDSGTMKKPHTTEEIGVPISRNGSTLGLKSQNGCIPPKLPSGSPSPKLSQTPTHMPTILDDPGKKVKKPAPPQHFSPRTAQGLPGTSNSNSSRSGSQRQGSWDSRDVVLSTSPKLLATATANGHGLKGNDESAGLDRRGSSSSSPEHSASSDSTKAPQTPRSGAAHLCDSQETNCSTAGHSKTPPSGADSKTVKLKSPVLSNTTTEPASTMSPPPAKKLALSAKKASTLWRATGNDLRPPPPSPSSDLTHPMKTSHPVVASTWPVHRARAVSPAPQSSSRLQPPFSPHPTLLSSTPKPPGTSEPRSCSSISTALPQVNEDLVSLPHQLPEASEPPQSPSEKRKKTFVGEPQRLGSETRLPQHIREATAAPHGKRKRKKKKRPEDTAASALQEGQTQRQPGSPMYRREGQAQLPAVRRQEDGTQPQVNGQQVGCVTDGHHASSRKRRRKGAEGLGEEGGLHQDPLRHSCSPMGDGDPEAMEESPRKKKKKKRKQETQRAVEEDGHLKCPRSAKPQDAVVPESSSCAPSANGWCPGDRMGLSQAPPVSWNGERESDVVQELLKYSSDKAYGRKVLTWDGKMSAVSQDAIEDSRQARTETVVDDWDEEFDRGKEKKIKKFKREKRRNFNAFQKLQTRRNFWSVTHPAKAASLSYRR
In short: as §1

USP38 = biological target: T2, USP38 (UniProt Q8NB14)
T2 sequence (whole entry): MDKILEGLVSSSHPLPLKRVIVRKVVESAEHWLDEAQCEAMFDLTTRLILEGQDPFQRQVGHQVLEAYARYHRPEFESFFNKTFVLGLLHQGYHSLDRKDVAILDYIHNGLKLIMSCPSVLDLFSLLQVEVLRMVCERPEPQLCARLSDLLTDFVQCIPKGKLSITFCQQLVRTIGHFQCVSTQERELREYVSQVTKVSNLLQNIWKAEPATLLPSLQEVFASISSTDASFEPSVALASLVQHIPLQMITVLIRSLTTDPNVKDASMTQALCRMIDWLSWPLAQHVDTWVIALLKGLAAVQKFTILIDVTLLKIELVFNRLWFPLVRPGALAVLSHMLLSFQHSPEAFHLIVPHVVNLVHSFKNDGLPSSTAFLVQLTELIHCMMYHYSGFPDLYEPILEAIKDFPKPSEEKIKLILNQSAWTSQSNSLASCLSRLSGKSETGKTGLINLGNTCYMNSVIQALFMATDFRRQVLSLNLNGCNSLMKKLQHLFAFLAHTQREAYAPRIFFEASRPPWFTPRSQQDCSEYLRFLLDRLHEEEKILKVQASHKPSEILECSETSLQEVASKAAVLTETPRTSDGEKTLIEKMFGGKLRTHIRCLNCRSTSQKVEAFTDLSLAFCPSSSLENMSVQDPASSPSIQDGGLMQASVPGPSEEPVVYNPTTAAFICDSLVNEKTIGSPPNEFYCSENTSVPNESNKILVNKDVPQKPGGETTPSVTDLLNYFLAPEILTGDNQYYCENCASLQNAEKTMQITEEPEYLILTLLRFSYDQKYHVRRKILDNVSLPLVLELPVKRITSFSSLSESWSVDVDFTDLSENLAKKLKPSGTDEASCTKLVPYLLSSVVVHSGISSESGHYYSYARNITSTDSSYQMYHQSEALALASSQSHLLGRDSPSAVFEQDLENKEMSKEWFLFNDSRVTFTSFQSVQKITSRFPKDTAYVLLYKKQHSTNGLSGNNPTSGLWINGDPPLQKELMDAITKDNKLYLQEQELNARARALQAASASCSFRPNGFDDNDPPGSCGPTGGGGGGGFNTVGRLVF
In short: as §1

USP39 = biological target: T3, USP39 (UniProt Q53GS9)
T3 sequence (whole entry): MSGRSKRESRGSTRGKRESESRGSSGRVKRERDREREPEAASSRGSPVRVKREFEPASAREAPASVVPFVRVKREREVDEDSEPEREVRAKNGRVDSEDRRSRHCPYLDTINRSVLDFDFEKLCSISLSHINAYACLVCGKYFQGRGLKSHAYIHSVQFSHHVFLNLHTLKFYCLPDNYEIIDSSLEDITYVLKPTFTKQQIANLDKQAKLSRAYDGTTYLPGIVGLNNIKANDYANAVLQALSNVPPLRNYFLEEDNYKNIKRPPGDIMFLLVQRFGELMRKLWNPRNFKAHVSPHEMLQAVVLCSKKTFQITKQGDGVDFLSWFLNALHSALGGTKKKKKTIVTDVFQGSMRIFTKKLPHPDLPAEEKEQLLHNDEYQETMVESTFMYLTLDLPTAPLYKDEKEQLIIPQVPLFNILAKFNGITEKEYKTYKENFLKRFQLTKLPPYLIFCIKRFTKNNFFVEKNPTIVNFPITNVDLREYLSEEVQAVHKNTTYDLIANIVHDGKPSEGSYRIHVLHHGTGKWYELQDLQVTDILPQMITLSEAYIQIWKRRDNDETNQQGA
In short: as §1

USP4 = biological target: T4, USP4 (UniProt Q13107)
T4 sequence (whole entry): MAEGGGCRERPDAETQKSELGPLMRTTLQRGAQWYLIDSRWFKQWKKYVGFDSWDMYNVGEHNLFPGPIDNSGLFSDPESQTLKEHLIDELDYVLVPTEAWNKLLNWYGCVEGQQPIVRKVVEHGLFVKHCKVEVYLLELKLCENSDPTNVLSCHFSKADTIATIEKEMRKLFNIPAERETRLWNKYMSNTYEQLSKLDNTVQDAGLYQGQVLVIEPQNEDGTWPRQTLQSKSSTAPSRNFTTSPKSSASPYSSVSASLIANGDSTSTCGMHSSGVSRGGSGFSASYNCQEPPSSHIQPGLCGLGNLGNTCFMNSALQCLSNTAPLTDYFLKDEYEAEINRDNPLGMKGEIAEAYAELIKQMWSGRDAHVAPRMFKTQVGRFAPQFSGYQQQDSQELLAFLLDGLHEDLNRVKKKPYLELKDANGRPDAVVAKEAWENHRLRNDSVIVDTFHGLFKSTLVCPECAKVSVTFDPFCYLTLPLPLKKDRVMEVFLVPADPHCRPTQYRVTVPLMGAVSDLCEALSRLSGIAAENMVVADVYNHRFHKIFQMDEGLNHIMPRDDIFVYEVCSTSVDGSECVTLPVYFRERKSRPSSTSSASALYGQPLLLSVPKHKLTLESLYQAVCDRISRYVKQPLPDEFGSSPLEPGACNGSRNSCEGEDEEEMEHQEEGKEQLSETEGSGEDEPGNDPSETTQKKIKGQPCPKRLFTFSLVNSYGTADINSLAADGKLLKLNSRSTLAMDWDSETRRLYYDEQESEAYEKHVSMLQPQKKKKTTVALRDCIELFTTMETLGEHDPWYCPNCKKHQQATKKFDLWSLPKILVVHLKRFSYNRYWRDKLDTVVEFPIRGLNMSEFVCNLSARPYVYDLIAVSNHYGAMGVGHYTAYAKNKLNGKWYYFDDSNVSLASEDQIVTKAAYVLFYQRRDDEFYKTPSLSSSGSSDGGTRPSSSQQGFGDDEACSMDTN
In short: as §1

Measured: log2 ratio of Biotin-Ahx-Ub-VS probe labelling

USP34, sequence (Q70CQ2 whole entry, the tested form may be a part): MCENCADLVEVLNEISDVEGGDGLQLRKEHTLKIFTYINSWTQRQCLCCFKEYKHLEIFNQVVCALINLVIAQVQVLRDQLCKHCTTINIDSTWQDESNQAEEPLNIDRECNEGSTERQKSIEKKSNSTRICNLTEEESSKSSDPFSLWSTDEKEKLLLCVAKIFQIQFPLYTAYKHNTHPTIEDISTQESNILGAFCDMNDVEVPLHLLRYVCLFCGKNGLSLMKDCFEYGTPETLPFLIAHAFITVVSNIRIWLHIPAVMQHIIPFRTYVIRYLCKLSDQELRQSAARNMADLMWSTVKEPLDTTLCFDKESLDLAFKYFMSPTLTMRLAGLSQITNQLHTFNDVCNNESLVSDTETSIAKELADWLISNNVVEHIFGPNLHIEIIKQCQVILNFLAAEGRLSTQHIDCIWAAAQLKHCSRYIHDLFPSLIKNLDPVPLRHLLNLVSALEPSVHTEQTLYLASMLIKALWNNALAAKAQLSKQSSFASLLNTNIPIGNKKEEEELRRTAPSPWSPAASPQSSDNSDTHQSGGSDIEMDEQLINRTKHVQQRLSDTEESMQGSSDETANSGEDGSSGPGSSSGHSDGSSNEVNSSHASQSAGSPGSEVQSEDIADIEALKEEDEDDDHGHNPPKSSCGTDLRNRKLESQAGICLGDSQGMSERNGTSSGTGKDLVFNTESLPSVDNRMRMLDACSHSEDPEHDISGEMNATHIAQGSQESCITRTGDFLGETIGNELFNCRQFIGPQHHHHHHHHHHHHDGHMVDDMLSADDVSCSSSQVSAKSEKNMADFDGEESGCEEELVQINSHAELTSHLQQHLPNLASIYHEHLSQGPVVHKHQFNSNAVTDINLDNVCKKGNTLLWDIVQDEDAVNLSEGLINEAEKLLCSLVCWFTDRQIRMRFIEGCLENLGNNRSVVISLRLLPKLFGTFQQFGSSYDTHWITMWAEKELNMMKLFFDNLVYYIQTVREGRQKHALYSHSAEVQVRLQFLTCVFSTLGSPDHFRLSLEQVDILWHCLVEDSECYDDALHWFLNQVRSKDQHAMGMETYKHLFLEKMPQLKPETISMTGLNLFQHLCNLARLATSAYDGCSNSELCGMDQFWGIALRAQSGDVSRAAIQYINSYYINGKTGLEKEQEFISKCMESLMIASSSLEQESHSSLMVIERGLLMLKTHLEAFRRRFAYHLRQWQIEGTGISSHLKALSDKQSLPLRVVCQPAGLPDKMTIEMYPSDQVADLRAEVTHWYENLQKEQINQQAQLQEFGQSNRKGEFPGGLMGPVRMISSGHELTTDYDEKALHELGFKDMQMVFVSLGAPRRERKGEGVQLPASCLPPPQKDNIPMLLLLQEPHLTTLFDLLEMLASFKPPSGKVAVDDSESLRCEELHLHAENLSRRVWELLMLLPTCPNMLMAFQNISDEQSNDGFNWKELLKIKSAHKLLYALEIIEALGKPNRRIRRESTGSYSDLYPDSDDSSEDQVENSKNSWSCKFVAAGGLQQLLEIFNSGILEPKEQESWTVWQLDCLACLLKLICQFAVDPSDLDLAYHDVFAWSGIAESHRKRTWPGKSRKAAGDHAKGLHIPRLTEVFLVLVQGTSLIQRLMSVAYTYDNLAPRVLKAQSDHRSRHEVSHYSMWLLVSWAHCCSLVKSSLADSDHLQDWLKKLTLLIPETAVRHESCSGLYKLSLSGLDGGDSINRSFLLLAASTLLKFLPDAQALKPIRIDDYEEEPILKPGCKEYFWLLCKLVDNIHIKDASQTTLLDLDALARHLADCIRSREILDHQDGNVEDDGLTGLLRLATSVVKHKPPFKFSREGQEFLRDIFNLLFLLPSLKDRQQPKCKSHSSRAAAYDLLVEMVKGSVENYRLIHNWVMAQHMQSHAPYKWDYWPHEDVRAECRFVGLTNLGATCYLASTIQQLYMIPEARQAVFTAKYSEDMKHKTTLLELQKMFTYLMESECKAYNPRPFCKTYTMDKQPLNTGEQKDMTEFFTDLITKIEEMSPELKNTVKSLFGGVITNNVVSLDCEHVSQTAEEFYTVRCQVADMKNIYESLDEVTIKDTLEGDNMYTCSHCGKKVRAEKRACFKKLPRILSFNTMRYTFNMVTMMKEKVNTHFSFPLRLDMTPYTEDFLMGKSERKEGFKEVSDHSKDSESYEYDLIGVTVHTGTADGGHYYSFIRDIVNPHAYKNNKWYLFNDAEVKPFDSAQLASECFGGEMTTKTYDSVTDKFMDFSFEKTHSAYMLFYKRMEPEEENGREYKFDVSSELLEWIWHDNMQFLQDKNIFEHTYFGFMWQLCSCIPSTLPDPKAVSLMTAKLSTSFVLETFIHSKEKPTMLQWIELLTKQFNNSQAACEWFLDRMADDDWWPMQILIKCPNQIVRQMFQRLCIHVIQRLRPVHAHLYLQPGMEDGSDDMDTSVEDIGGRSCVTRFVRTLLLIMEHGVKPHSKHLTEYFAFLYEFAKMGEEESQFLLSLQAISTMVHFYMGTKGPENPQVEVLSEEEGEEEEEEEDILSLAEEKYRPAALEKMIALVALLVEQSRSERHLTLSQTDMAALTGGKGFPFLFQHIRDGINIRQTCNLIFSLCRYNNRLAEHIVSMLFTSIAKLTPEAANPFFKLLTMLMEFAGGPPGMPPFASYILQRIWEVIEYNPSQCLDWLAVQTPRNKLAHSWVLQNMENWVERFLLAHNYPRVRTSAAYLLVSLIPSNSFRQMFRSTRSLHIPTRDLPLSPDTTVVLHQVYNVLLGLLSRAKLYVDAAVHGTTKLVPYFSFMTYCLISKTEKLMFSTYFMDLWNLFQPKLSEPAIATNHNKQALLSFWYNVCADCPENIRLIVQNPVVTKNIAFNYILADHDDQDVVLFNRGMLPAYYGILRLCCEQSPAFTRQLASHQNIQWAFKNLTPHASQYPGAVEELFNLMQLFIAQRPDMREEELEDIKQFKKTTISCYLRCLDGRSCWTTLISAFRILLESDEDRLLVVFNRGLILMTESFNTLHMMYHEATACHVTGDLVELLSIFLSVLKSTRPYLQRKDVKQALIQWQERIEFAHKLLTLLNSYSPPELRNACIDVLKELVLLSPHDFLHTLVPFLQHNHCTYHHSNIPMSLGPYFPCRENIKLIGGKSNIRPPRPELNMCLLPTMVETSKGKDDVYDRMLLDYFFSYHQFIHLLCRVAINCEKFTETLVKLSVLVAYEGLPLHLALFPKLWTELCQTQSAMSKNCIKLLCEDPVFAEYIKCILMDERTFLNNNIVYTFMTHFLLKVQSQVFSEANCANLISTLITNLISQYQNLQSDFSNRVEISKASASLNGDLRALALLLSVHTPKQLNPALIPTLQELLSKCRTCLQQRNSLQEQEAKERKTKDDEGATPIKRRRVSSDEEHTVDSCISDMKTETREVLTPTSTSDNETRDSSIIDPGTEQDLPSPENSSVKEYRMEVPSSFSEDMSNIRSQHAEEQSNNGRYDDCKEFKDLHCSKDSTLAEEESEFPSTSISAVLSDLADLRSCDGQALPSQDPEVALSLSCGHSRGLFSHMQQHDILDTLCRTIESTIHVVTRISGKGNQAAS

Cl.O=C(CCl)N1CCc2ncncc2C1
inactive: USP34 -0.136 | USP36 0.0811 | USP38 -0.0489 | USP39 0.321 | USP4 -0.201
